A selection: hits, their analogues and other compounds. The true share with any hit is near 8.1%.
PD-1 reversal = reversal of PD-1 mediated T-cell inhibition; primary human CD4 T cells, PD-L1 beads, CellTiter-Glo 96 h; activation, % (no concentration beside the values); 29,000 tested, under 10 active; call rule not given here;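 further: 0% = median vehicle wells and 100% = positive control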
MITF inhib = inhibitors of MITF; 37,000 tested, 0.28% active; inhibition, % (test concentration not listed); TRPM1 promoter luciferase, luminescence, 24 h; AID 2240; in the data active means inhibition above about 85%; inconclusive means no clear call, values can overlap the other calls; inactive means below about 68%;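 further: human melanocyte line stably carrying TRPM1 promoter luciferase reporter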
NOMO-1 viab = STK33 inhibitor candidate reducing NOMO-1 cell viability; AID 2330; NOMO-1 AML viability, CellTiter-Glo luminescence, 72 h; 37,000 tested, 7.5% active; inhibition, % (test concentration not listed); in the data active means inhibition above about 80%; inconclusive means no clear call, values can overlap the other calls
Hedgehog inh = Sonic Hedgehog pathway inhibition | Shh-LIGHT2 Gli-luciferase reporter, 30 h | inhibition, % (test concentration not listed) | 22,000 tested, 2.1% active;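 active means mean inhibition across valid replicates above about 65%, limit read from the data; inconclusive means mean under the limit, yet half or more replicates past it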;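 further: pathway switched on by Shh-conditioned medium diluted 1 in 25 in low serum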
* = called active by the depositor; u = inconclusive; x = no result shown.

SMILES | PD-1 reversal | MITF inhib | NOMO-1 viab | Hedgehog inh
CC1CC(=O)C2=C(C1)C1OC1C1(O)C2C(=O)c2cccc(O)c2C1O (centres undefined) | x | x | x | -9
C[C@H]1CN([C@@H](C)CO)C(=O)Cc2cc(NC(=O)Nc3cccc4ccccc34)ccc2O[C@@H]1CN(C)Cc1ccc(C(F)(F)F)cc1 | x | 29 | 125* | -8
COc1ccc2cc1Oc1ccc(cc1)C[C@H]1c3cc(c(OC)cc3CCN1C)Oc1c(OC)c(OC)cc3c1[C@H](C2)N(C)CC3 | x | -61 | 121* | -26
CCOc1ccc(C(=O)CC(N)C(=O)O)cc1 (centres undefined) | 2 | 8 | 30 | 3
Cc1ccc(N2C3=C(C(=O)CC(C)(C)C3)C(c3cccs3)C3=C2CC(C)(C)CC3=O)cc1C | -7 | -18 | 118* | -42
Cc1ccc(-c2nc3ccccc3[nH]2)cc1NC(=O)COc1ccccc1[N+](=O)[O-] | -14 | 86* | 119* | x
C[C@H](CO)N1C[C@H](C)[C@H](CN(C)Cc2ccc(Cl)c(Cl)c2)Oc2ccc(NC(=O)Nc3ccc4c(c3)OCO4)cc2CC1=O | x | 29 | 94* | -8
C[C@@H]1CN([C@H](C)CO)C(=O)c2cccc(NC(=O)Nc3ccc(F)cc3)c2O[C@H]1CN(C)Cc1ccc(C(F)(F)F)cc1 | -5 | 38 | 83* | 22
CCCCCCCCC/C=C/CCCCC(=O)C1C(=O)CCC(O)C1=O (centres undefined) | 0 | 30 | 109* | -8
C[C@H]1CN([C@@H](C)CO)C(=O)c2cc(NS(=O)(=O)c3cccs3)ccc2O[C@H]1CN(C)Cc1ccc(C(=O)Nc2ccccc2N)cc1 | 0 | 18 | 71 | x
O=C1CC(c2nc3ccccc3n2CCCOc2ccccc2)CN1c1ccccc1 (centres undefined) | x | -9 | 10 | x
C[C@@H]1CN([C@@H](C)CO)C(=O)c2cc(NS(=O)(=O)c3ccccc3)ccc2O[C@H]1CN(C)Cc1ccc(C(=O)Nc2ccccc2N)cc1 | -2 | 16 | 38 | x
C[C@H](CO)N1C[C@H](C)[C@H](CN(C)Cc2ccc(C(F)(F)F)cc2)Oc2c(NC(=O)CCCCCC(=O)Nc3ccccc3N)cccc2C1=O | 0 | 8 | 115* | x
Cc1ccc(S(=O)(=O)N(C)C[C@H]2Oc3c(NC(=O)Nc4ccc(C(F)(F)F)cc4)cccc3C(=O)N([C@H](C)CO)C[C@@H]2C)cc1 | x | 11 | 59 | -15
C[C@H](CO)N1C[C@H](C)[C@H](CN(C)S(=O)(=O)c2ccc(Cl)cc2)Oc2c(NC(=O)C3CCCCC3)cccc2C1=O | 0 | 9 | 5 | 103*
CC(C)CC(Nc1ncnc2sc3c(c12)CCC3)C(=O)O (centres undefined) | 1 | -6 | -3 | -5
COc1ccc(NC(=O)Nc2ccc3c(c2)CC(=O)N([C@H](C)CO)C[C@H](C)[C@H](CN(C)Cc2ccc(Cl)c(Cl)c2)O3)cc1 | 2 | -8 | 69 | 1
Cc1nc2c([nH]1)C1(CCC(c3ccccc3)CC1)C(C#N)=C(N)O2 (centres undefined) | -1 | 3 | 27 | -18
C[C@H]1CN([C@@H](C)CO)C(=O)c2cc(NC(=O)Cc3ccccc3)ccc2O[C@H]1CN(C)Cc1ccccc1 | 2 | 9 | 24 | x
Cc1ccc(S(=O)(=O)Nc2ccc3c(c2)C(=O)N([C@H](C)CO)C[C@@H](C)[C@@H](CN(C)Cc2ccc(C(=O)Nc4ccccc4N)cc2)O3)cc1 | -1 | 25 | 110* | x
C[C@H](CO)N1C[C@H](C)[C@H](CN(C)Cc2ccc3c(c2)OCO3)Oc2c(NC(=O)Nc3cccc4ccccc34)cccc2C1=O | -1 | 18 | 22 | 27
O=C1N(c2cccc(Cl)c2)C(=Nc2cccc(Cl)c2)SC12CC2 | -2 | 12 | 114* | -19
Cc1ccc([N+](=O)[O-])cc1N(CC(=O)Nc1ccc(F)cc1F)S(C)(=O)=O | 1 | -12 | -1 | x
N=c1oc2ccccc2cc1C(=O)Nc1ccc(F)cc1 | -2 | 44 | 120* | x
C[C@@H]1CN([C@@H](C)CO)C(=O)Cc2cc(NC(=O)Nc3ccc(C(F)(F)F)cc3)ccc2O[C@@H]1CN(C)Cc1ccc(Oc2ccccc2)cc1 | -1 | 5 | 128* | 15
SMILES | PD-1 reversal | MITF inhib | NOMO-1 viab | Hedgehog inh
Cc1c(Br)c([N+](=O)[O-])nn1C(C)C(=O)Nc1ccccc1C(F)(F)F (centres undefined) | 0 | -14 | -8 | x
COc1cc(NC(=O)CCn2cnc3ccccc3c2=O)c(OC)cc1Cl | 1 | -6 | 21 | x
Cc1ccc2c(c1)-c1c(ssc1=S)C(C)(C)N2C(=O)C(C)C | 1 | 11 | 19 | x
CS(=O)(=O)c1sc(NC(=O)Nc2ccc(Cl)cc2)c2c1C=CCC2 | 0 | 47 | 122* | 106*
COc1cc(C(=O)N=C2C(C)=CC(=O)C=C2C)cc(OC)c1OC | -6 | 3 | 135* | x
COc1ccccc1CCNC(=O)c1cc(-c2ccccn2)nc2ccc(Br)cc12 | -1 | 20 | 25 | x
C[C@@H]1CN([C@H](C)CO)C(=O)Cc2cc(NC(=O)Nc3ccc(C(F)(F)F)cc3)ccc2O[C@H]1CN(C)S(=O)(=O)c1cccs1 | 3 | 4 | 12 | x
C[C@@H]1CN([C@@H](C)CO)C(=O)c2cccc(NC(=O)Nc3ccc(C(F)(F)F)cc3)c2O[C@@H]1CN(C)Cc1ccccc1 | -3 | -26 | 89* | -23
C[C@@H]1CN([C@@H](C)CO)C(=O)c2cc(NS(=O)(=O)c3ccc(Cl)cc3)ccc2O[C@@H]1CN(C)Cc1ccc(-c2ccccc2)cc1 | 0 | 37 | 123* | -6
C[C@H]1CN([C@@H](C)CO)C(=O)c2cccc(NC(=O)Nc3ccc4c(c3)OCO4)c2O[C@H]1CN(C)Cc1ccc(C(=O)Nc2ccccc2N)cc1 | -1 | 15 | 140* | x
CCN(CC)C(=O)c1cccc(Cl)c1 | 0 | -16 | 8 | -37
C[C@H](CO)N1C[C@H](C)[C@H](CN(C)Cc2ccc(Cl)c(Cl)c2)Oc2ccc(NC(=O)Nc3ccc(C(F)(F)F)cc3)cc2C1=O | 0 | 49 | 125* | -6
N#Cc1c(-c2cccs2)cc(-c2ccc(C(=O)O)cc2)nc1SCc1cccs1 | 0 | 6 | 35 | 7
COc1ccc(NC(=O)Nc2ccc3c(c2)CC(=O)N([C@@H](C)CO)C[C@H](C)[C@@H](CN(C)Cc2ccc(Oc4ccccc4)cc2)O3)cc1 | -4 | 32 | 119* | 51
COC(=O)COc1ccc(NC(=O)c2ccc(OC)c([N+](=O)[O-])c2)cc1 | -7 | 0 | 121* | x
O=c1[nH]c(C2=C(O)Cn3c2nc(=O)c2ccccc23)nc2ccccc12 | 1 | -10 | 1 | -15
COc1ccc(N=C(CCCN2C(=O)c3ccccc3C2=O)C2=C(O)CC(C)(C)CC2=O)cc1 | 0 | -8 | 12 | 8
COc1ccccc1-c1cc(C(F)(F)F)nc(S(=O)(=O)CCCC(=O)N2CCOCC2)n1 | -16 | 60 | 136* | x
COc1ccc(Cl)cc1NC(=O)CC(C(=O)O)N1CCNCC1 (centres undefined) | 1 | 9 | 7 | x
CCOC(=O)c1oc2ccccc2c1CO | 0 | 27 | 26 | 97*
Cc1ccc(S(=O)(=O)Nc2ccc3c(c2)C(=O)N([C@@H](C)CO)C[C@@H](C)[C@H](CN(C)Cc2ccc(Cl)c(Cl)c2)O3)cc1 | 1 | 6 | 89* | x
C[C@@H]1CN([C@H](C)CO)C(=O)Cc2cc(NC(=O)C3CCCCC3)ccc2O[C@@H]1CN(C)Cc1ccc(C(=O)Nc2ccccc2N)cc1 | 0 | -4 | u | x
CCCCCC[C@H](O)/C=C/CC1C(=O)CC[C@H](O)C1=O (some centres undefined) | -1 | -11 | 2 | -33
COC(=O)c1ccc(C(=O)OC)cc1 | 1 | -9 | 20 | -9
C[C@@H]1CN([C@H](C)CO)C(=O)c2cc(NS(=O)(=O)c3ccccc3)ccc2O[C@@H]1CN(C)Cc1ccc(-c2ccccc2)cc1 | 0 | 12 | 121* | 2
C=C(CO)C(=O)O[C@H]1C[C@H]2C(=C)C[C@H](OC(=O)C(=C)CO)[C@H]3C(=C)C(=O)O[C@@H]3[C@H]2C1=C | 3 | 56 | 117* | -45
Cc1oc2c(c1C(=O)NCCCn1ccnc1)C(=O)c1ccccc1C2=O | -5 | 66 | 141* | 110*
COc1ccc([N+](=O)[O-])cc1NC(=O)COc1ccc(Br)cc1Cl | x | 9 | 11 | x
C[C@@H]1CN([C@@H](C)CO)C(=O)c2cccc(NC(=O)c3ccc(-c4nccs4)cc3)c2O[C@H]1CN(C)CC1CCCCC1 | -3 | 46 | 109* | 17

High-throughput results as filed in PubChem BioAssay.
